Assay results as given in PubChem BioAssay AID1259418 (Broad Institute, 2018).
Hit rate of the full screen: of about 3,400 compounds, about 840 (25%) were called active. Another 11% or so got no clear call; they are omitted. A selection follows. Entries with a potency or affinity are not part of this list. Values without a mark were called inactive.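 Rule for the calls: active = fitted half-maximal concentration of signal decrease at or below twice the sample's top tested concentration; inconclusive = flat curve between -70 and -30 percent, or poor fit; inactive = flat within 30 percent, signal rise, or potency above limit.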

assay: inhibitors of Toxoplasma growth in IFN-γ-primed HeLa – cell-based, ME49Luc, luciferase, 72 h, dose response (AID 1259418); conditions: T. gondii ME49Luc in IFN-y HeLa, active compounds read low, -100% = high-dose IFN-γ control wells; at 19.5 µM unless noted

SMILES | max activity
CCOc1ccccc1NC(=O)COc1nc(CC)nc2ccccc12 | -13.2% [at 0.35 µM]
O=C(NC1CCCC1)N1CCCCN2[C@H](CO)[C@@H](c3ccc(-c4cccnc4)cc3)[C@H]2C1 | 11.4%
O=C(NC1CCCC1)N1CCCCN2[C@@H](CO)[C@@H](c3ccc(-c4cccnc4)cc3)[C@@H]2C1 | 33.9%
COc1ccc(-c2nc(NC(C)CCc3ccccc3)c3ccccc3n2)cc1 (stereo not drawn) | 13.7%
CCOc1ccc(S(=O)(=O)N2CCc3nc(-c4ccc(OC)cc4)sc3C2)cc1 | -25.8% [at 0.16 µM]
Cc1nc(-c2ccc(F)cc2)sc1-c1ccc(SCc2ccccc2F)nn1 | -39.8%
Clc1ccc(-c2nc(NCCCN3CCc4ccccc4C3)c3ccccc3n2)cc1 | -15.5% [at 0.16 µM]
Cc1nc(OCC(=O)Nc2ccc(F)c(Cl)c2)c2ccccc2n1 | 21% [at 0.68 µM]
COC(=O)/C=c1\sc2nc(=O)c(C)nn2c1=O | 25.1% [at 10 µM]
Cc1nc(-c2ccc(F)cc2)sc1-c1ccc(SCc2ccc(Cl)cc2Cl)nn1 | -14.7% [at 5 µM]
Cc1cccc(CSc2ccc(-c3sc(-c4ccc(F)cc4)nc3C)nn2)c1 | -11.3% [at 0.35 µM]
Cc1cccc(OCC(=O)Nc2ccc(-c3nc(-c4ccccc4)co3)cc2)c1C | -18.6% [at 2.6 µM]
Cc1ccccc1-c1ccc([C@@H]2[C@H](CO)N3C(=O)CN(C(=O)c4ccncc4)C[C@@H]23)cc1 | 29.6%
COc1cccc(-c2ccc([C@@H]3[C@H]4CN(C(=O)c5cccnc5)CC(=O)N4[C@H]3CO)cc2)c1 | 12.1%
Cc1ccccc1-c1ccc([C@H]2[C@@H](CO)N3C(=O)CN(C(=O)c4ccncc4)C[C@@H]23)cc1 | 27.7%
O=C(c1cnccn1)N1CC(=O)N2[C@H](CO)[C@@H](c3ccc(/C=C/c4ccccc4)cc3)[C@H]2C1 | 28.4%
COc1cccc(-c2ccc([C@H]3[C@H](CO)N4C(=O)CN(C(=O)c5cccnc5)C[C@@H]34)cc2)c1 | 25.9%
O=C(CCC1N=C2c3ccccc3N=C(SCc3cc(=O)n4ccccc4n3)N2C1=O)NCc1ccc(F)cc1 (stereo not drawn) | 26.8%
COc1ccc(-c2noc(-c3nnn(Cc4nc(-c5ccccc5OC)oc4C)c3C)n2)cc1OC | 11.4% [at 0.16 µM]
COc1ccc(-c2nc3c(s2)CN(C(=O)Nc2ccc(C)cc2)CC3)cc1OC | -13% [at 0.35 µM]
O=C1CCc2cc(S(=O)(=O)NCc3cccn3Cc3ccccc3F)ccc2N1 | 12.6%
CCOC(=O)CSC1=Nc2ccccc2C2=NC(CCC(=O)NCc3ccc4c(c3)OCO4)C(=O)N12 (stereo not drawn) | 25.7% [at 2.6 µM]
Cc1nc(OCC(=O)Nc2ccc(Cl)c(C(F)(F)F)c2)c2ccccc2n1 | 27.7% [at 0.35 µM]
COc1ccc(-c2nc3c(s2)CN(C(=O)Nc2cc(C)ccc2OC)CC3)cc1 | 17%
O=C(c1cnccn1)N1CC(=O)N2[C@H](CO)[C@@H](c3ccc(-c4cccc(F)c4)cc3)[C@H]2C1 | 46.4%

SMILES | max activity
O=C(c1cnccn1)N1CC(=O)N2[C@H](C1)[C@H](c1ccc(-c3cccc(F)c3)cc1)[C@@H]2CO | 32.8%
Cc1oc(-c2cccc(Cl)c2)nc1CN1CCN(C(=O)NC2CCCCC2)CC1 | 20.5% [at 1.35 µM]
CCOC(=O)Cc1ccc(NC(=O)Nc2ccc(-c3nc(-c4cc(C)ccc4C)co3)cc2)cc1 | 5.78%
O=C(NCCc1csc(-c2ccccc2)n1)[C@H]1CSCN1C(=O)CCc1ccccc1 | 14.8% [at 5 µM]
Cc1nc(OCC(=O)Nc2cccc(C(F)(F)F)c2)c2ccccc2n1 | -11.8% [at 2.6 µM]
Cc1ccc(N(Cc2nc(-c3cccc(C)c3)oc2C)S(=O)(=O)c2cccs2)cc1 | -8.42% [at 0.16 µM]
CCOc1ccc(N(Cc2nc(-c3cccc(Cl)c3)oc2C)S(=O)(=O)c2cccs2)cc1 | 19.9%
Cc1cccc(-c2nc(CN(c3ccccc3)S(=O)(=O)c3cccs3)c(C)o2)c1 | -12.1% [at 1.35 µM]
COc1ccc(-c2nc(N3CCCc4ccccc43)c3ccccc3n2)cc1 | 23.2% [at 10 µM]
O=C(NCCc1ccccc1)Nc1ccc(-c2nc(-c3ccccc3)co2)cc1 | 87.9%
O=C(CC1Nc2c3ccccc3nc(=S)n2C1=O)NCc1cccc(Cl)c1 (stereo not drawn) | -20.4% [at 2.6 µM]
COc1ccc(-c2nc(N3CCN(c4ccccn4)CC3)c3ccccc3n2)cc1 | -11.1% [at 0.35 µM]
COCC#Cc1ccc([C@H]2[C@H](CO)N3CCCCN(C(=O)NC4CCCC4)C[C@@H]23)cc1 | 30.1%
Cc1ccc(Nc2nc(N)nc(CN3CCc4ccccc4C3)n2)cc1 | 19.9% [at 5 µM]
CCc1nc(OCC(=O)Nc2cc(F)ccc2F)c2ccccc2n1 | 14.2%
COCCn1cc2c(n1)C(CNC(=O)CS(C)(=O)=O)OCC2 (stereo not drawn) | 15.6%
Cc1noc(C)c1C1CCCN1C(=O)Cn1nc(C(F)(F)F)c2c1CCCC2 (stereo not drawn) | -14% [at 0.35 µM]
O=C(NCc1cccc(Cl)c1)c1ccc(-n2nc(C(F)(F)F)c3c2CCCC3)cc1 | -5.33% [at 0.68 µM]
Cc1ccc(C)c(N2CCN(C(=O)c3ccc(-n4nc(C(F)(F)F)c5c4CCCC5)cc3)CC2)c1 | -23.2%
CCc1nc(-c2ccc(C(=O)N3CCC4(CC3)OCCO4)cc2)cs1 | 5.55%
Cc1nc(-c2cccc(-c3noc(C(=O)N4CCC5(CC4)OCCO5)n3)c2)cs1 | 13.7% [at 2.6 µM]
O=C(c1ccc(Cn2cncn2)cc1)N1CCC(N2CCCCC2)CC1 | 4.24% [at 10 µM]
COc1ccc(-c2nc(N3CCN(c4cccc(C(F)(F)F)c4)CC3)c3ccccc3n2)cc1 | 13.5% [at 5 µM]
COc1ccc(-n2ncc3c(Nc4ccc(C)cc4)ncnc32)cc1 | 28.3% [at 0.68 µM]
CCOc1ccc(-c2nc(CN3CCN(C(=O)NC4CCCCC4)CC3)c(C)o2)cc1 | -13.3% [at 0.16 µM]

SMILES | max activity
Cc1oc(-c2cccc(Cl)c2)nc1CN1CCN(C(=O)NC2CCCC2)CC1 | 17.3% [at 10 µM]
Cc1ccc(-c2nc(CN3CCN(C(=O)NC4CCCCC4)CC3)c(C)o2)cc1 | 6.38% [at 5 µM]
COc1ccc(CN2CCc3nc(SCc4nc(-c5cccc(C)c5)oc4C)[nH]c(=O)c3C2)cc1 | -7.54% [at 2.6 µM]
O=C(CN1CCC2(CC1)N=C(c1ccc(Cl)cc1)C(=O)N2)Nc1ccc2c(c1)OCO2 | -13.7% [at 1.35 µM]
Cc1ccc(C)c(-c2coc(-c3ccc(NC(=O)Nc4ccc(F)cc4)cc3)n2)c1 | -5.84% [at 0.35 µM]
COc1cccc(CNC(=O)Nc2ccc(-c3nc(-c4cc(C)ccc4C)co3)cc2)c1 | 7.66% [at 0.16 µM]
CCc1ccc(NC(=O)Nc2ccc(-c3nc(-c4ccccc4)co3)cc2)cc1 | 8.96%
CCc1cccc(Nc2nc(-c3ccc(OC)cc3)nc3ccccc23)c1 | 18.8% [at 0.35 µM]
Cc1cccc(-c2nc(Cn3c(=O)c4c(C)cc(C)nc4n(-c4ccccc4)c3=O)c(C)o2)c1 | -12.2% [at 0.35 µM]
COc1ccc(NC(=O)Nc2ccc(-c3nc(-c4ccc(C)cc4C)co3)cc2)cc1OC | 23.8%
Cc1ccccc1-c1nc(CN2CCN(C(=O)Nc3ccccc3C(F)(F)F)CC2)c(C)o1 | 9.13% [at 0.16 µM]
COc1ccc(N(Cc2nc(-c3ccc(OC(C)C)cc3)oc2C)S(=O)(=O)c2cccs2)cc1 | -11.1% [at 0.35 µM]
CCOc1ccc(N(Cc2nc(-c3cccc(C)c3)oc2C)S(=O)(=O)c2cccs2)cc1 | 11.4% [at 10 µM]
CCOc1ccc(-c2nc(CN(c3ccc(OCC)cc3)S(=O)(=O)c3cccs3)c(C)o2)cc1 | 4%
Cc1oc(-c2ccc(OC(C)C)cc2)nc1CN(c1ccccc1)S(=O)(=O)c1cccs1 | 21%
COc1ccc(-c2nc(CN(c3ccc(C)cc3)S(=O)(=O)c3cccs3)c(C)o2)cc1 | -6.38% [at 0.16 µM]
COc1ccc(N(Cc2nc(-c3ccc(C)cc3)oc2C)S(=O)(=O)c2cccs2)cc1 | 9.59% [at 0.35 µM]
CC(C)NC(=O)CC1Nc2c3ccccc3nc(=S)n2C1=O (stereo not drawn) | 98.4%
COc1ccc(C(=O)/C=C/c2cc(C(=O)O)cc3c2OCOC3)c(O)c1 | 24.8% [at 10 µM]
CCn1cc(CN2CCCC2c2cc(C(C)C)on2)c2cc(OC)ccc21 (stereo not drawn) | 7.79% [at 2.6 µM]
Cc1cccc(-c2nc(Cn3nnc(-c4nc(-c5cccc(Cl)c5)no4)c3C)c(C)o2)c1 | 8.17% [at 2.6 µM]
O=C(C1CCC1)N1CC[C@H]2CN(Cc3cccc(Cl)c3)S(=O)(=O)[C@@H]2CC1 | -9.19%
CCCc1ccc(S(=O)(=O)N2CCc3nc(-c4ccc(OC)cc4)sc3C2)cc1 | 13.1% [at 0.16 µM]
